According to PubChem BioAssay AID504882 (Broad Institute, 2011):
Screen size: about 1,200 compounds; about 290 (24%) were called active. About 9% were inconclusive and are not listed. A selection follows. Potency and affinity values are given separately. Values without a mark were called inactive. No rule for the calls is given here.

experiment: LCL viability reduction – cell-based, plate reader, cherry-picks, set 2, cytotoxicity control, dose response (AID 504882); conditions: EBV lymphoblastoid cells (LCL) viability; series mostly up to 19.5 µM; activity change, negative = cytotoxicity: at the top concentration;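 also: 0% = neutral control wells and -100% = positive control wells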

With CN(C)c1cccc(C(=O)N/N=C/c2ccccc2F)c1 as the compound, how does the “activity change, negative = cytotoxicity” value read?
Its value is -0.033%.

Which “activity change, negative = cytotoxicity” value does the source give for CCN(CC)c1ccc(NC(=O)c2cccc(F)c2)c(C)c1 here?
Its value is -4.81%.

For Cn1ncc(Cl)c1C(=O)NC1CCCC1, which “activity change, negative = cytotoxicity” value is on record?
The value was 8.05%.

Which “activity change, negative = cytotoxicity” value does the source give for COCCn1c(SCC(=O)N2CCc3ccccc32)nc2c(c1=O)SC(C)C2 (stereo not given) here?
Its value is 4.03%.

Which “activity change, negative = cytotoxicity” value does the source give for Cc1cc(C)n(C2CCCCC2OC(=O)c2ccccc2F)n1 (stereo not given) here?
Its value is 6.26%.

Which “activity change, negative = cytotoxicity” value does the source give for O=C(c1ccc(Cl)cc1)N1CCN(CCOc2ccccc2)CC1 here?
Its value is -5.59%.

With CNC(=S)N1N=C(c2cccs2)CC1c1ccc(F)cc1 (stereo not given) as the compound, how does the “activity change, negative = cytotoxicity” value read?
The value was 6.47%.

With O=C1OCCC1Sc1nnc(-c2ccc(Cl)cc2Cl)o1 (stereo not given) as the compound, how does the “activity change, negative = cytotoxicity” value read?
The value was 3.95%.

Which “activity change, negative = cytotoxicity” value does the source give for CCCC(=O)C1=C(O)C(C(=O)OC)C(C)(C)CC1=Nc1ccncc1 (stereo not given) here?
Its value is 0.978%.

For Cc1cc(C(=O)COC(=O)c2ccc[nH]c2=O)c(C)n1-c1ccccc1, which “activity change, negative = cytotoxicity” value is on record?
The value was 7.68%.

For COc1ccc(S(=O)(=O)N2CCOCC2)cc1NC(=O)COC(=O)CCS(=O)(=O)c1ccc(C)cc1, which “activity change, negative = cytotoxicity” value is on record?
The value was 18.5%.

With O=C(O)CCc1nc(-c2ccc(Cl)cc2)no1 as the compound, how does the “activity change, negative = cytotoxicity” value read?
Its value is 12.6%.

With NC(=O)c1sc2nc3c(c(-c4cccs4)c2c1N)CCCCC3 as the compound, how does the “activity change, negative = cytotoxicity” value read?
Its value is -24.2%.

For O=C1CC(c2cccs2)Cc2nc(NC(=O)C3CC3)ncc21 (stereo not given), which “activity change, negative = cytotoxicity” value is on record?
The value was 7.29%.

With O=C(Nc1ccc(Br)cc1)C1CC(O)CN1C(=O)OCc1ccccc1 (stereo not given) as the compound, how does the “activity change, negative = cytotoxicity” value read?
The value was -0.795%.

With CC(CN1CCCCC1)OC(=O)c1ccc2c(c1)OCO2 (stereo not given) as the compound, how does the “activity change, negative = cytotoxicity” value read?
The value was 8.24%.

With COC(=O)C1=C(C(=O)c2ccccc2)C(c2ccccc2)n2nnnc2N1 (stereo not given) as the compound, how does the “activity change, negative = cytotoxicity” value read?
Its value is 9.39%.

With Cc1ccc(NC(=O)/C=N/OCC(=O)NCc2ccccc2Cl)cc1 as the compound, how does the “activity change, negative = cytotoxicity” value read?
Its value is 4.91%.

For Cc1cc(N)nc(=O)n1C1CC(O)C(CO)O1 (stereo not given), which “activity change, negative = cytotoxicity” value is on record?
Its value is 13.5%.

Which “activity change, negative = cytotoxicity” value does the source give for CCOC(=O)/C=C(\C)Sc1cc(=O)oc2ccccc12 here?
The value was 9.34%.

With COc1ccc(S(=O)(=O)N2CCCCCC2)cc1C(=O)OCc1cccc(OC)c1OC as the compound, how does the “activity change, negative = cytotoxicity” value read?
Its value is -3.66%.

For CCCNC(=O)N1CCN(S(=O)(=O)c2ccc(C)c(C)c2)CC1, which “activity change, negative = cytotoxicity” value is on record?
The value was 27.5%.

For Cc1ccc(-n2nc(C(=O)NCc3ccc(C)o3)c3c4ccccc4n(C)c3c2=O)cc1, which “activity change, negative = cytotoxicity” value is on record?
The value was 3.13%.

With COc1ccc(OC)c(CCNC(=O)CCn2nc(C)c3c(C)n(-c4ccccc4)nc3c2=O)c1 as the compound, how does the “activity change, negative = cytotoxicity” value read?
The value was 17%.

With Cn1cc(CC(=O)NCCCN2CCCC2)c2ccccc21 as the compound, how does the “activity change, negative = cytotoxicity” value read?
Its value is 8%.

With CCOC(=O)N1CCC(NC(=O)C2CCCN(Cc3nc(-c4cccc(Cl)c4)oc3C)C2)CC1 (stereo not given) as the compound, how does the “activity change, negative = cytotoxicity” value read?
The value was 20.2%.

With NC(=O)OCC(COC(N)=O)c1ccccc1 as the compound, how does the “activity change, negative = cytotoxicity” value read?
The value was 7.54%.

With O=C(CN1C(=O)c2ccccc2S1(=O)=O)c1ccccc1 as the compound, how does the “activity change, negative = cytotoxicity” value read?
Its value is 15.8%.

For COc1ccc(-n2cnc3c(cnn3CCC#N)c2=N)cc1, which “activity change, negative = cytotoxicity” value is on record?
The value was 16.5%.

For O=C(NC1CCCCC1)N1CCN(c2ccc([N+](=O)[O-])cc2)CC1, which “activity change, negative = cytotoxicity” value is on record?
The value was -5.42%.

With COc1ccc(CCNC(=O)c2nnn(-c3ccc4c(c3)OCCO4)c2N)cc1OC as the compound, how does the “activity change, negative = cytotoxicity” value read?
The value was 10.3%.

Which “activity change, negative = cytotoxicity” value does the source give for Cc1ccccc1-n1nc(C)c2cc(C(=O)NC3CC3)sc21 here?
Its value is 12.5%.

Which “activity change, negative = cytotoxicity” value does the source give for CC1CCN(CCOc2ccc(C(=O)c3ccccc3)cc2)CC1 here?
Its value is 8.06%.

For O=C(Cn1ccc(C(F)(F)F)n1)Nc1cccc(S(=O)(=O)N2CCCCC2)c1, which “activity change, negative = cytotoxicity” value is on record?
The value was 6.79%.

With O=C1C2CCCN2c2ccc(S(=O)(=O)N3CCOCC3)cc2N1Cc1ccccc1F (stereo not given) as the compound, how does the “activity change, negative = cytotoxicity” value read?
Its value is 0.737%.

For Cn1c(CC(=O)Nc2ccc(F)cc2)nnc1SCC(=O)Nc1nncs1, which “activity change, negative = cytotoxicity” value is on record?
Its value is 9.16%.

Which “activity change, negative = cytotoxicity” value does the source give for Cc1ccccc1N(C(=O)c1snc(C(N)=O)c1N)C(C(=O)NC1CCCCC1)c1ccc(O)cc1 (stereo not given) here?
Its value is 10.6%.

For N#CCN(N=Nc1ccccc1)c1ccccc1, which “activity change, negative = cytotoxicity” value is on record?
Its value is 5.24%.

For COC(=O)c1ccc(/C=C(/NC(=O)c2ccccc2)C(=O)N2CCOCC2)cc1, which “activity change, negative = cytotoxicity” value is on record?
The value was 26.1%.

With Cc1cc(/C=C2\Cc3ccccc3C2=O)c(C)n1-c1ccccc1 as the compound, how does the “activity change, negative = cytotoxicity” value read?
Its value is -4.17%.

With Cc1ccc(CCNC(=O)CCc2nc3ccccc3[nH]2)cc1 as the compound, how does the “activity change, negative = cytotoxicity” value read?
The value was 16.2%.

With CC(=O)Nc1ccc(OCC(O)CNC(C)C)cc1 (stereo not given) as the compound, how does the “activity change, negative = cytotoxicity” value read?
Its value is 7.6%.

For CC1=C(C)C(OCCCl)N(c2cc(O)c(Cl)cc2F)C1=O (stereo not given), which “activity change, negative = cytotoxicity” value is on record?
Its value is 13.6%.

For O=C(O)c1cccc(NC(=O)c2cn(-c3ccccc3)nc2-c2ccc(F)cc2)c1, which “activity change, negative = cytotoxicity” value is on record?
The value was 12.6%.

With N/C(=N\OC(=O)c1cccc(Br)c1)c1ccccn1 as the compound, how does the “activity change, negative = cytotoxicity” value read?
Its value is 7.28%.

With C/C(=N/NC(=O)c1cc(C2CC2)[nH]n1)c1cccs1 as the compound, how does the “activity change, negative = cytotoxicity” value read?
Its value is 6.57%.

For Cc1cc(C(=O)CSc2nnc(-c3cccs3)o2)c(C)n1-c1ccccc1, which “activity change, negative = cytotoxicity” value is on record?
The value was 0.738%.

For CN(Cc1ccc(F)cc1)C(=O)CN1CCN(S(=O)(=O)c2ccc3c(c2)OCCCO3)CC1, which “activity change, negative = cytotoxicity” value is on record?
The value was 3.94%.

With COc1cc(N(C)C)c([N+](=O)[O-])cc1C(=O)N1CCN(Cc2ccccc2)CC1 as the compound, how does the “activity change, negative = cytotoxicity” value read?
Its value is 10.1%.

With COc1ccc(CCNC(=O)CSc2ccsc2[N+](=O)[O-])cc1OC as the compound, how does the “activity change, negative = cytotoxicity” value read?
Its value is 22.9%.

With CCOc1ccc(NC(=O)Cn2cc(C(=O)CC)c3ccccc32)cc1 as the compound, how does the “activity change, negative = cytotoxicity” value read?
The value was 10.4% [at 6.8 µM].

With O=C(NC(Cc1c[nH]c2ccccc12)C(=O)Nc1ccc(F)c([N+](=O)[O-])c1)c1cccs1 (stereo not given) as the compound, how does the “activity change, negative = cytotoxicity” value read?
Its value is -21.1%.

With COc1ccc(/C=N/Nc2cc(OC)ncn2)cc1 as the compound, how does the “activity change, negative = cytotoxicity” value read?
Its value is 1.43%.

With Cc1ccc(C)c(S(=O)(=O)N2CCN(CC(=O)N3CCc4ccccc4C3)CC2)c1 as the compound, how does the “activity change, negative = cytotoxicity” value read?
Its value is 19.5%.

Which “activity change, negative = cytotoxicity” value does the source give for Cc1ccc(NC(=S)Nc2cccc(S(=O)(=O)Nc3c(C)n(C)n(-c4ccccc4)c3=O)c2)cc1 here?
The value was 9.53%.

Which “activity change, negative = cytotoxicity” value does the source give for O=C1N[C@@H](Cc2c[nH]c3ccccc23)COC(=O)[C@H](Cc2ccc(F)cc2)C/C=C\C[C@H]1CC(=O)N(CCO)Cc1ccccc1 here?
Its value is 25% [at 6.8 µM].

For O=C(Nc1ccc(CN2CCOCC2)cc1)c1cc2ccccn2n1, which “activity change, negative = cytotoxicity” value is on record?
Its value is 15.2%.

For O=C(Nc1ccc(N2CCOCC2)cc1)c1cnccn1, which “activity change, negative = cytotoxicity” value is on record?
Its value is 6.78%.

Which “activity change, negative = cytotoxicity” value does the source give for CSc1nc(N)nc(SCC(=O)C23CC4CC(CC(C4)C2)C3)c1C#N here?
The value was -16.5%.

Which “activity change, negative = cytotoxicity” value does the source give for COc1ccc(C2CC(C(F)(F)F)n3ncc(C(=O)NCc4cccnc4)c3N2)cc1OC (stereo not given) here?
Its value is 15.4%.

With O=C(CN1C(=O)c2ccccc2C1=O)NNC1=NS(=O)(=O)c2ccccc21 as the compound, how does the “activity change, negative = cytotoxicity” value read?
Its value is 12.6%.

For CCOc1cccc(CNc2nnnn2C)c1, which “activity change, negative = cytotoxicity” value is on record?
The value was 9.74%.

With Nc1nc2ccccc2n1C(=O)c1ccccc1 as the compound, how does the “activity change, negative = cytotoxicity” value read?
The value was -8.2%.

For COc1ccc(/C=C/c2nc3ccccc3c(=O)o2)cc1, which “activity change, negative = cytotoxicity” value is on record?
Its value is 4.96%.

For CCCC(=O)NCCCc1nc2ccccc2n1C, which “activity change, negative = cytotoxicity” value is on record?
Its value is 23.7%.

Which “activity change, negative = cytotoxicity” value does the source give for CC(C)(C)n1nc(-c2ccc(Cl)cc2)c2c(N)ncnc21 here?
The value was -15.3%.

Which “activity change, negative = cytotoxicity” value does the source give for O=C(CCNc1cccc(F)c1)c1cc2ccccc2o1 here?
Its value is 23.3%.

For CCc1cc(=O)oc2c(CNCc3c(F)cccc3Cl)c(O)ccc12, which “activity change, negative = cytotoxicity” value is on record?
Its value is 8.05%.

With Cc1cc(N2CCCC2=O)cc(C)c1S(=O)(=O)Nc1c(C)nn(C)c1C as the compound, how does the “activity change, negative = cytotoxicity” value read?
Its value is 32.3%.

For O=C(C=C1SCCS1)/C=C/c1ccco1, which “activity change, negative = cytotoxicity” value is on record?
Its value is -1.34%.
